In assay [1] the target is Sphingosine kinase 1 (Homo sapiens) (UniProt Q9NYA1). Particulars: at 1 µM.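 Also: mean SPHK1 inhibition value reported from the GSK PKIS kinase panel screen.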
Assay [2] concerns the target T1, Sphingosine kinase 2 (Homo sapiens) (UniProt Q9NRA0).
T1 sequence (whole entry): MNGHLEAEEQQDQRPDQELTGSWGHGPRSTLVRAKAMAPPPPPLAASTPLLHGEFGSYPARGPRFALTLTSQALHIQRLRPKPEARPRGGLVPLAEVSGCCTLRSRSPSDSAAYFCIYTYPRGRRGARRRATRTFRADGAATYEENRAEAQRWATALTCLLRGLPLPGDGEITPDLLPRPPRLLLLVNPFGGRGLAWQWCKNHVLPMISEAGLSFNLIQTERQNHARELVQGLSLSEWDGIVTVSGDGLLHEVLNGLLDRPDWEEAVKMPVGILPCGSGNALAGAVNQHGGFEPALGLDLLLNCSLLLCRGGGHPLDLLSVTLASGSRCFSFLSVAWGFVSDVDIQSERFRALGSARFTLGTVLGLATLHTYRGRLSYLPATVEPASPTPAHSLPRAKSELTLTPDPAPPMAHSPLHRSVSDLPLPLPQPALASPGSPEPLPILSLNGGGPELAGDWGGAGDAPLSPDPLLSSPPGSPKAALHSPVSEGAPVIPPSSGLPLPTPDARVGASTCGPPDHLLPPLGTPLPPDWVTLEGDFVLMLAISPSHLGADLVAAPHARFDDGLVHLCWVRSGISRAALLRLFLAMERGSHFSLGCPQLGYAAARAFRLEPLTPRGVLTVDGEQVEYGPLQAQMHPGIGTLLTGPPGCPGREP
Particulars: at 0.1 µM.

The target in assay [3] is T1, Sphingosine kinase 2 (Homo sapiens). Particulars: at 1 µM.
Assay [4] concerns the target Casein kinase II subunit alpha (Homo sapiens) (UniProt P68400). To be noted: at 0.1 µM.
Assay [5] has the same target. To be noted: at 1 µM.
Assay [6] concerns the target T2, Inhibitor of nuclear factor kappa-B kinase subunit alpha (Homo sapiens) (UniProt O15111).
T2 sequence (whole entry): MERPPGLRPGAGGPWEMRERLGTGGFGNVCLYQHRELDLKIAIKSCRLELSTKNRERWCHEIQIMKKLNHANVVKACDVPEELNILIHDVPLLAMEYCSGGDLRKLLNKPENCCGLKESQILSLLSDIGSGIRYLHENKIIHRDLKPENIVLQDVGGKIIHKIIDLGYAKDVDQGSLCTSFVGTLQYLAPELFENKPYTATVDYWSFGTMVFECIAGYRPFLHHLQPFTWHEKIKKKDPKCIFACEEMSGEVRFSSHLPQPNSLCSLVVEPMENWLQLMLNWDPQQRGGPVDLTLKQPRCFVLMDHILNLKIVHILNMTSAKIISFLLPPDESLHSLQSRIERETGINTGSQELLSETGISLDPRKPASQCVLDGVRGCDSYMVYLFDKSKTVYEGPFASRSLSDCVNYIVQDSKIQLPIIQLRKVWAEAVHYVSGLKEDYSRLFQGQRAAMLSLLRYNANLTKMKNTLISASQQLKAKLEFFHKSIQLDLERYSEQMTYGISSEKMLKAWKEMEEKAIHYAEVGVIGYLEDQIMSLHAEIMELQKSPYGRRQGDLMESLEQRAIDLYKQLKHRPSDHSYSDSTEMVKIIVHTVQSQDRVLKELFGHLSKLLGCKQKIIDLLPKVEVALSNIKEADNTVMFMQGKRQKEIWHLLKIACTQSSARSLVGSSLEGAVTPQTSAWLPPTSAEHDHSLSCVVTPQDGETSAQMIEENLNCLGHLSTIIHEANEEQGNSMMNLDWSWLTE
Particulars: at 0.1 µM.

Assay [7] deals with T2, Inhibitor of nuclear factor kappa-B kinase subunit alpha (Homo sapiens). Particulars: at 1 µM.
The target in assay [8] is T3, Inhibitor of nuclear factor kappa-B kinase subunit beta (Homo sapiens) (UniProt O14920).
T3 sequence (whole entry): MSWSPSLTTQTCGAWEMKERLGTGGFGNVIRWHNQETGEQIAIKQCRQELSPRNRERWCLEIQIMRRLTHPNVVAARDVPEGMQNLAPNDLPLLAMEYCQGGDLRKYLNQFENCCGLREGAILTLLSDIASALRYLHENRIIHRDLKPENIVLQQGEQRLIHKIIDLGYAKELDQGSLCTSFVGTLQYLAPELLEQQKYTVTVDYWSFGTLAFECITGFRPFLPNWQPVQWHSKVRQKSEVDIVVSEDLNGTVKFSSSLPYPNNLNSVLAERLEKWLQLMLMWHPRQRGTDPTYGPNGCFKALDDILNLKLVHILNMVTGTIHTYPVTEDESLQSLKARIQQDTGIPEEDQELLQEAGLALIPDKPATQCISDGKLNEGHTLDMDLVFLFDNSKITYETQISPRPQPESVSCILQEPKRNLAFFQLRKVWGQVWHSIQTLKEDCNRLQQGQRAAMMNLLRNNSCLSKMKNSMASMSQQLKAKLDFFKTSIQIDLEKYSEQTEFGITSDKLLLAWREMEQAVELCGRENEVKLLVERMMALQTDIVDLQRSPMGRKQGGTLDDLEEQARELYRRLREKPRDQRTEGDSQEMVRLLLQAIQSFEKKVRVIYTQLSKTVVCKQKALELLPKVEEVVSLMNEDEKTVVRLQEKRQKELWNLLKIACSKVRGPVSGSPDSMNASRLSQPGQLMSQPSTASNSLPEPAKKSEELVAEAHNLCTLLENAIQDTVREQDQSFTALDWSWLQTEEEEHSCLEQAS
Particulars: at 0.1 µM.

For assay [9], the target named is T3, Inhibitor of nuclear factor kappa-B kinase subunit beta (Homo sapiens). To be noted: at 1 µM.
The target of assay [10] is T4, Inhibitor of nuclear factor kappa-B kinase subunit epsilon (Homo sapiens) (UniProt Q14164).
T4 sequence (whole entry): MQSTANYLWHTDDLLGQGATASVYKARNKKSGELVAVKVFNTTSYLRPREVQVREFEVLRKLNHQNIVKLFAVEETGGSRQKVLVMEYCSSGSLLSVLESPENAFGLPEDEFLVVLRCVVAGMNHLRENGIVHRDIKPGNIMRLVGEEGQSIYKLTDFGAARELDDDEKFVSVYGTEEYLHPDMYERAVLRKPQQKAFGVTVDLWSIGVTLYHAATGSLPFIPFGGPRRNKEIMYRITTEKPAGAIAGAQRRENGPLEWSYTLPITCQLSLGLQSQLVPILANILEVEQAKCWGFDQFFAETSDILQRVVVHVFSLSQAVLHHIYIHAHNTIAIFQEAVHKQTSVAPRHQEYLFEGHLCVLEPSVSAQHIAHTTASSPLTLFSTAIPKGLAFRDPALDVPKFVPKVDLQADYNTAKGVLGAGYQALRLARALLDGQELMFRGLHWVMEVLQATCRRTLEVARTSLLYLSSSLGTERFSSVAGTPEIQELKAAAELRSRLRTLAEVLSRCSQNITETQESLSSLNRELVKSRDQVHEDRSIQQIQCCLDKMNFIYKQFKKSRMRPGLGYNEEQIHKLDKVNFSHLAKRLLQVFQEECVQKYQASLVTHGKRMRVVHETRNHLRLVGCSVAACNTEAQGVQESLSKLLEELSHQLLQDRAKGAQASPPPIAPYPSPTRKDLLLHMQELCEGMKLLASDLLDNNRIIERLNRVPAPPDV
To be noted: at 0.1 µM.

Assay [11] concerns the target T4, Inhibitor of nuclear factor kappa-B kinase subunit epsilon (Homo sapiens). Particulars: at 1 µM.
Assay [12] has as its target T5, Serine/threonine-protein kinase Nek1 (Homo sapiens) (UniProt Q96PY6).
T5 sequence (whole entry): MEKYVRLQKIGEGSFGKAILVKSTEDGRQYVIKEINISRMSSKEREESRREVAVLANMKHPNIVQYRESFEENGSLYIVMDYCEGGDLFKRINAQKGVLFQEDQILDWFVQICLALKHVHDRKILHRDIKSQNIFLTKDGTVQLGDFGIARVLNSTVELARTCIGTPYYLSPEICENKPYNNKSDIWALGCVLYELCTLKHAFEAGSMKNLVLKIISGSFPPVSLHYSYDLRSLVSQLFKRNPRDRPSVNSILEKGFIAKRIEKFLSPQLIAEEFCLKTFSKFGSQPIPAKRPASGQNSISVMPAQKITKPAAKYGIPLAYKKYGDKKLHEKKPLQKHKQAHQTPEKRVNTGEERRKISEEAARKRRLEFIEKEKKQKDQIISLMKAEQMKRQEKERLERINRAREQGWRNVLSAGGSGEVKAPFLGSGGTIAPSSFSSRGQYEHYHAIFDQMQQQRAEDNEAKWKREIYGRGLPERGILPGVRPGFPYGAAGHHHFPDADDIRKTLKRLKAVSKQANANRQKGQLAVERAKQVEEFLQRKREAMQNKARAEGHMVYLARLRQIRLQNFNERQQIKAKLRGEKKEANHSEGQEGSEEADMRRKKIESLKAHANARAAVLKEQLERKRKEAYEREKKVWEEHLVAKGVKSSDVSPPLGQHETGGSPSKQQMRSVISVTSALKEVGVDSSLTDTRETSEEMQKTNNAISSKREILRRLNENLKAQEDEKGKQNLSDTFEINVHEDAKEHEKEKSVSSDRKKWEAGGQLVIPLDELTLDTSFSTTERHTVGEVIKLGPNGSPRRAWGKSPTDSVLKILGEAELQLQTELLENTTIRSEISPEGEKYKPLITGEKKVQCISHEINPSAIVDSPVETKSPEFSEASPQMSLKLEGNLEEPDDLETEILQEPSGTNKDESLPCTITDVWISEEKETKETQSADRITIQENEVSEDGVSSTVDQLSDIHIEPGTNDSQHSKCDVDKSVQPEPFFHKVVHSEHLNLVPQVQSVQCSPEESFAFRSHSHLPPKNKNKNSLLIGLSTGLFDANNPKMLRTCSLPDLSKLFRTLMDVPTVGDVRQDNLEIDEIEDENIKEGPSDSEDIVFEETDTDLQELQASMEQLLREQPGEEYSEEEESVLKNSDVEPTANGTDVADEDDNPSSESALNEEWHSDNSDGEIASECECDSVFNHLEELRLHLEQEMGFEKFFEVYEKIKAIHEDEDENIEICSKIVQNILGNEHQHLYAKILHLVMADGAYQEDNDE
Particulars: at 0.1 µM.

In assay [13] the target is T5, Serine/threonine-protein kinase Nek1 (Homo sapiens). To be noted: at 1 µM.
Assay [14] has as its target T6, Serine/threonine-protein kinase Nek2 (Homo sapiens) (UniProt P51955).
T6 sequence (whole entry): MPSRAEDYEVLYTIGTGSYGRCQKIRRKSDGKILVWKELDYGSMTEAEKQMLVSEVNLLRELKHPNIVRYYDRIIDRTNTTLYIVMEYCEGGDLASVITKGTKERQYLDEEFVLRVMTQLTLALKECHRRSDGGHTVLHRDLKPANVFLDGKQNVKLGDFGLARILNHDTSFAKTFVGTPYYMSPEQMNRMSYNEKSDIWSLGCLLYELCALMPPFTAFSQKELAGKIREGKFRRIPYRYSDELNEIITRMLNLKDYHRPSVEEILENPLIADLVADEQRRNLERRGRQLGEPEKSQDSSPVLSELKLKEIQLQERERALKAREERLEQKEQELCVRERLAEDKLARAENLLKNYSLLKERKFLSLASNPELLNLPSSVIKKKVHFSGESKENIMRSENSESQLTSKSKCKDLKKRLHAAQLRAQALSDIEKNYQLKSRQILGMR
To be noted: at 0.1 µM.

Assay [15] deals with T6, Serine/threonine-protein kinase Nek2 (Homo sapiens). Particulars: at 1 µM.
The target of assay [16] is Serine/threonine-protein kinase Nek6 (Homo sapiens) (UniProt Q9HC98). To be noted: at 0.1 µM.
Serine/threonine-protein kinase Nek6 (Homo sapiens), sequence (Q9HC98 whole entry): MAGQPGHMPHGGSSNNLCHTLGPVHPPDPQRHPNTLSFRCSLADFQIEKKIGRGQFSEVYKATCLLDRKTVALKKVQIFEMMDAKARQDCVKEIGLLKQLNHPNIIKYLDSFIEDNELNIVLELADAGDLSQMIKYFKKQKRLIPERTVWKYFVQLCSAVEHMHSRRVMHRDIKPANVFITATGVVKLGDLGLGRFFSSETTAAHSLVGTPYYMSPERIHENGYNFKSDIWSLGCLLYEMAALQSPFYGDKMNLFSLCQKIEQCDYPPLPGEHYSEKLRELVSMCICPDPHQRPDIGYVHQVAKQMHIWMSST
Assay [17] has the same target. To be noted: at 1 µM.
The target in assay [18] is Serine/threonine-protein kinase Nek7 (Homo sapiens) (UniProt Q8TDX7). To be noted: at 0.1 µM.
Serine/threonine-protein kinase Nek7 (Homo sapiens), sequence (Q8TDX7 whole entry, looked up): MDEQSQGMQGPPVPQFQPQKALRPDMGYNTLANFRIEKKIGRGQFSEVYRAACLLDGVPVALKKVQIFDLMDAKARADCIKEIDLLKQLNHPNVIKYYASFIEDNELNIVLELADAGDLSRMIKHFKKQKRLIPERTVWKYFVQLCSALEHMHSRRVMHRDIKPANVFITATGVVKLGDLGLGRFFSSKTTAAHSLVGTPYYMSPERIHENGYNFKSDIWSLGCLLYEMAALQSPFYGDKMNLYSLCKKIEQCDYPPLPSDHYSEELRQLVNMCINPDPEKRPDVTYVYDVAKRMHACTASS
Assay [19] has the same target. To be noted: at 1 µM.
The target of assay [20] is T7, Serine/threonine-protein kinase Nek9 (Homo sapiens) (UniProt Q8TD19).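 Also: reported value is the mean percent inhibition of NEK9.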
T7 sequence (whole entry): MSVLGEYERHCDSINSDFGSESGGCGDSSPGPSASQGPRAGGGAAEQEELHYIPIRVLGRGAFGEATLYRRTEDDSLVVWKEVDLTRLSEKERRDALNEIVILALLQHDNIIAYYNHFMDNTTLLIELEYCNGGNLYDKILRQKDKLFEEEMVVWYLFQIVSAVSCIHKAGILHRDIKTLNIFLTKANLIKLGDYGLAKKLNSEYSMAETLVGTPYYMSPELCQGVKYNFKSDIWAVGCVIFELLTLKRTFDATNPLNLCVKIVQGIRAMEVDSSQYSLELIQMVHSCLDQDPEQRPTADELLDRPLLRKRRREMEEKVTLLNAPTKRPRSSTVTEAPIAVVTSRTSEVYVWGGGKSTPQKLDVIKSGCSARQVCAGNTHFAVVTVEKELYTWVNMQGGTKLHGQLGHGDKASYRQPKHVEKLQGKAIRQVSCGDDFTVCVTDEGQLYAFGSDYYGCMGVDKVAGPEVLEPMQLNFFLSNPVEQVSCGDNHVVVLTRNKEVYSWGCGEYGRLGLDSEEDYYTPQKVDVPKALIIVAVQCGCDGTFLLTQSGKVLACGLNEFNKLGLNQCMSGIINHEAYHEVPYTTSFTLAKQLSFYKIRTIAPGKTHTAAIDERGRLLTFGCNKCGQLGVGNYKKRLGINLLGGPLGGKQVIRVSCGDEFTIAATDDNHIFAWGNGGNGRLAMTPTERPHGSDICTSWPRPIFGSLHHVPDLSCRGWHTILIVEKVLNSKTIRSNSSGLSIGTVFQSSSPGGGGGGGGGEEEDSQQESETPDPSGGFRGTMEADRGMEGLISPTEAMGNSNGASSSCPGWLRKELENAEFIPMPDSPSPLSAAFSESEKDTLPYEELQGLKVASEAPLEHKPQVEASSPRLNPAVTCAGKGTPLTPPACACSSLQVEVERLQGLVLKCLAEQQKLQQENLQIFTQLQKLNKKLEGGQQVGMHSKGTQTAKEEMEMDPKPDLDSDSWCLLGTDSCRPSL
Particulars: at 0.1 µM.

Molecules are shown by their SMILES.

Casein kinase II subunit alpha (Homo sapiens), sequence (P68400 whole entry, looked up): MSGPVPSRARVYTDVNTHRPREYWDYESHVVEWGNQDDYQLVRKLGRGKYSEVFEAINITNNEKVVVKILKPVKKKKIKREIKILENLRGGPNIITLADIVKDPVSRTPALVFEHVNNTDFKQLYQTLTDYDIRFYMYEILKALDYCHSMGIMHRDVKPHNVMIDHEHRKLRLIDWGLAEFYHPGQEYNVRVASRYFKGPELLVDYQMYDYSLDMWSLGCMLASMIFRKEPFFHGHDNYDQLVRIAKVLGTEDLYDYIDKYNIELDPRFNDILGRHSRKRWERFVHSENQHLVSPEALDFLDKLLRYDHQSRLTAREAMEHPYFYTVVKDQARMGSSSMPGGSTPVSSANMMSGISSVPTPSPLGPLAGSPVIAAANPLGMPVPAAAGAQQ
Sphingosine kinase 1 (Homo sapiens), sequence (Q9NYA1 whole entry): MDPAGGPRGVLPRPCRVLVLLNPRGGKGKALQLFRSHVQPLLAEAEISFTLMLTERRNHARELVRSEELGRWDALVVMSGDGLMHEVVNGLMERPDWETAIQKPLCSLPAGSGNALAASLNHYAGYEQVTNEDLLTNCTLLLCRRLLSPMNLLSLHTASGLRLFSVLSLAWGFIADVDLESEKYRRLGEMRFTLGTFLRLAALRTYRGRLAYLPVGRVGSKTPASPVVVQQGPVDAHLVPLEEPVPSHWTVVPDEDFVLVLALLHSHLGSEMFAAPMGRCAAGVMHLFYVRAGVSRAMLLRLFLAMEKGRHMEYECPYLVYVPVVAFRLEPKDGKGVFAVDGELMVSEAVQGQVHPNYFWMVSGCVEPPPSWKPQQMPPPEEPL

The inhibition is the drop in the measured response relative to a control, in per cent. High values mean a strong effect, low ones a weak effect. For the molecule `COc1cc(N2CCN(C(C)C)CC2)ccc1Nc1nc(Nc2ccc(F)cc2C(=O)NC[C@@H](O)CO)c2cc[nH]c2n1`, the inhibition is 5.85% in [1]; 0.95% in assay [2]; 0.89% in [3]; 4.77% in assay [4]; 15.7% in [5]; 6.97% in assay [6]. The inhibition in assay [7] worked out at 11.1%; in assay [8] it was 7.85%; in assay [9], 9.5%; in [10] it was 8.4%; in [11], 10.3%; in [12], 2.75%. Further, the inhibition in [13] came to 4.63%; in assay [14] it was 5.32%; in assay [15], 5.19%; in assay [16] it was 1.82%; in assay [17], 3.84%; in [18], 5.49%. For the same molecule, the values for the inhibition in assay [19] and in assay [20] were 3.45% and 2.99%, respectively.

The record behind these values is ChEMBL document CHEMBL1961873, “Compounds: GSK PKIS; Assays: Nanosyn kinase panel” (2012).
